The values below come from the antibiotic and cytotoxicity screens of Wong et al. (2023).

The campaign covered roughly 39,000 compounds. About 3,300 (8.5%) were called active. Many of the other results were omitted from the sample, so actives are more common in it than they were.

The assay deals with HepG2. The assay is described as follows: cytotoxicity call (relative viability < 0.9). To be noted: 10 µM.
In the case of `O=C(O)c1c(Br)c(Br)c(Br)c(Br)c1-c1c2ccc(=O)cc-2oc2cc(O)ccc12`, the cytotoxicity call was “inactive”.
Regarding `C[C@@H]1CN([C@@H](C)CO)C(=O)c2cccc(NS(=O)(=O)c3ccc(Cl)cc3)c2O[C@@H]1CN(C)Cc1ccc(-c2ccccc2)cc1`, the cytotoxicity call is “active”.
Next, `COc1ccc2c3c([nH]c2c1)[C@H](CO)N(C[C@]13CCN(CC1)Cc1cc(ccc1F)F)C(=O)Nc1ccc(cc1)F`: “inactive”.
With `CC(C)NC(=O)N(C)C[C@H]1Oc2ccc(NC(=O)C3CCCCC3)cc2CC(=O)N([C@@H](C)CO)C[C@H]1C`, the cytotoxicity call is “inactive”.
In the case of `O=C(C[C@H]1C[C@@H]2c3cc(NC(=O)c4ccc5c(c4)OCO5)ccc3O[C@@H]2[C@H](CO)O1)NCC(F)(F)F`, the cytotoxicity call was “inactive”.
As to `[N-]=[N+]=NCc1ccccc1C[C@@]1(C(=O)N2CCCCC2)N=C(c2ccc(OCCCO)cc2)O[C@@H]1c1ccccc1`, the cytotoxicity call was “inactive”.
Take `C[C@H]1CN([C@@H](C)CO)S(=O)(=O)c2ccc(Br)cc2O[C@@H]1CN(C)C(=O)Cc1ccccc1`: the cytotoxicity call was “inactive”.
Next, `CN(C)CCCNC(=O)C[C@@H]1CC[C@@H]2[C@@H](COc3ccc(NS(C)(=O)=O)cc3C(=O)N2C)O1`: “inactive”; `O=C(C[C@@H]1CC[C@@H](NC(=O)CN2CCOCC2)[C@H](CO)O1)NCc1cccc(F)c1`: “inactive”; `COc1ccc(NC(=O)N(C)C[C@@H]2OCCCC[C@@H](C)Oc3ccc(NC(=O)c4ccccc4)cc3C(=O)N([C@H](C)CO)C[C@H]2C)cc1`: “active”.
On to `C[C@@H]1CN([C@H](C)CO)C(=O)c2cccc(NC(=O)c3nc4ccccc4s3)c2O[C@H]1CN(C)CC1CCCCC1`, for which the cytotoxicity call was “inactive”.
Consider `COc1ccc(S(=O)(=O)Nc2ccc3c(c2)CC(=O)N([C@H](C)CO)C[C@@H](C)[C@H](CN(C)S(=O)(=O)c2cccs2)O3)cc1`, for which the cytotoxicity call was “inactive”.
Next, `Cc1ccc2nc(CN)cn2c1`: “inactive”; `CO[C@H]1CN(C)C(=O)c2cc(NC(=O)NC3CCCCC3)ccc2OC[C@H](C)N(CCc2ccccc2)C[C@@H]1C`: “inactive”; `COc1cccc2c1C(=O)c1c(O)c3c(c(O)c1C2=O)C[C@@](O)(C(C)=O)C[C@@H]3O[C@H]1C[C@H](N)[C@H](O)[C@H](C)O1`: “active”.
In the case of `C[C@H](CO)N1C[C@H](C)[C@@H](CN(C)S(=O)(=O)c2ccc(Cl)cc2)Oc2ccc(NS(C)(=O)=O)cc2CC1=O`, the cytotoxicity call is “inactive”.
Turning to `C[C@@H]1CN([C@H](C)CO)C(=O)c2cc(NC(=O)Nc3ccc(F)cc3)ccc2O[C@H]1CN(C)Cc1ccc(Cl)c(Cl)c1`, the cytotoxicity call is “inactive”.
Regarding `C[C@H]1CN([C@@H](C)CO)C(=O)c2c(c3ccccc3n2C)-c2ccccc2CO[C@H]1CN(C)Cc1ccc(Oc2ccccc2)cc1`, the cytotoxicity call is “inactive”.
The result for `C[C@@H]1CN([C@@H](C)CO)C(=O)Cc2cc(NS(C)(=O)=O)ccc2O[C@H]1CN(C)S(=O)(=O)c1cn(C)cn1` reads “inactive”; that for `C[C@@H]1CN([C@@H](C)CO)C(=O)c2cc(NS(=O)(=O)c3cccs3)ccc2O[C@H]1CN(C)Cc1ccc(Cl)c(Cl)c1`, “inactive”; that for `C[C@@H]1CCCCO[C@H](CN(C)C(=O)C2CCCCC2)[C@H](C)CN([C@H](C)CO)C(=O)c2cc(NS(=O)(=O)c3cccs3)ccc2O1`, “inactive”.
The result for `CC(C)NC(=O)N(C)C[C@@H]1Oc2ccc(NC(=O)Cn3cnnn3)cc2C(=O)N([C@H](C)CO)C[C@@H]1C` reads “inactive”; that for `C[C@@H]1CCCCO[C@H](CN(C)C(=O)Cc2ccccc2)[C@@H](C)CN([C@H](C)CO)C(=O)c2cc(NC(=O)Nc3ccc4c(c3)OCO4)ccc2O1`, “inactive”; that for `C[C@H](CO)N1C[C@H](C)[C@H](CN(C)S(=O)(=O)c2ccccc2F)Oc2ncc(C#Cc3ccncc3)cc2C1=O`, “active”.
The result for `C[C@@H]1CN([C@@H](C)CO)C(=O)Cc2cc(NS(=O)(=O)c3ccccc3)ccc2O[C@@H]1CN(C)S(C)(=O)=O` reads “inactive”; that for `C[C@@H]1CN([C@H](C)CO)C(=O)c2cc(NC(=O)Nc3ccccc3)ccc2O[C@@H](C)CCCCO[C@@H]1CN(C)Cc1ccc(C(=O)O)cc1`, “inactive”; that for `Cc1noc(C)c1NC(=O)Nc1ccc2c(c1)C(=O)N([C@H](C)CO)C[C@H](C)[C@@H](CN(C)S(C)(=O)=O)O2`, “inactive”.
For `O=C(C[C@@H]1C=C[C@H](NC(=O)CN2CCOCC2)[C@H](CO)O1)NC1CCCCC1`, the cytotoxicity call was “inactive”.
For the molecule `C[C@H]1CN([C@@H](C)CO)C(=O)c2cc(NC(=O)Nc3ccc(C(F)(F)F)cc3)ccc2O[C@@H]1CN(C)Cc1ccccc1`, the cytotoxicity call is “inactive”.
Regarding `COc1ccc2c3c(n(c2c1)C)[C@@H](CO)N(CC1CCOCC1)C[C@]13CN(C1)C(=O)c1cccc(c1)F`, the cytotoxicity call is “inactive”.
In the case of `N[C@@H](Cn1ccc(=O)n(Cc2ccccc2C(=O)O)c1=O)C(=O)O`, the cytotoxicity call is “inactive”.
Consider `O=C1NC(=O)[C@@]2(CCOc3ccc(F)cc32)N1`, for which the cytotoxicity call was “inactive”.
For the molecule `CC(C)CN1C[C@H](C(=O)O)CC1=O`, the cytotoxicity call is “inactive”.
With `CCS(=O)(=O)Nc1ccc2c(c1)C(=O)N(C)C[C@H](OC)[C@H](C)CN(CCC(F)(F)F)[C@@H](C)CO2`, the cytotoxicity call was “inactive”.
Consider `COc1ccc(S(=O)(=O)N[C@@H](CNc2nc(C)nc(N3CCC(c4ccc5c(n4)NCCC5)CC3)c2C)C(=O)O)cc1`, for which the cytotoxicity call was “active”.
As to `CCN(CC)CCOC(=O)C(Cc1cccc2ccccc12)CC1CCCO1.O=C(O)C(=O)O` (configuration not stated), the cytotoxicity call is “active”.
In the case of `O=c1[nH]ncc2ccccc12`, the cytotoxicity call was “inactive”.
With `C[C@@H]1CCCCO[C@@H](CN(C)CC2CCCCC2)[C@H](C)CN([C@@H](C)CO)C(=O)c2cc(NC(=O)C3CCCCC3)ccc2O1`, the cytotoxicity call is “inactive”.
Turning to `C[C@H]1CN([C@@H](C)CO)C(=O)CCCn2cc(nn2)CO[C@@H]1CN(C)Cc1ccc(C(=O)Nc2ccccc2N)cc1`, the cytotoxicity call is “inactive”.
Next, `COc1ccc(CN(C)C[C@H]2OCCCC[C@@H](C)Oc3ccc(NS(=O)(=O)c4ccc(Cl)cc4)cc3C(=O)N([C@@H](C)CO)C[C@H]2C)cc1`: “active”.
Next, `C=C1CCC=C(C)CCC2C1CC2(C)C.O` (single isomer, unassigned; (-)) [(-)E-CARYOPHYLLENE hydrate ]: “inactive”.
As for `COc1ccc(NC(=O)Nc2ccc3c(c2)C(=O)N([C@@H](C)CO)C[C@H](C)[C@H](CN(C)C(=O)Nc2ccc4c(c2)OCO4)OCCCC[C@H](C)O3)cc1`, the cytotoxicity call is “inactive”.
